Counter-ions that a name gives are not always drawn.
Columns and labels:
Experiment in all cases: thermal shift delta Tm vs DMSO control; higher = stronger stabilization (binding)
Details in all cases: 12.5 µM; protein concentration 2 µM
LOC_OS01G01410-cb001 = test system: LOC_OS01G01410-cb001
Method in brief: (§1)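 Heating from 25°C to 95°C at 0.05°C/s, fluorescence was recorded for 19.5 μl wells of 2 μM E. coli-expressed, purified rice kinase domain in 100 mM potassium phosphate pH 7.5, 150 mM NaCl, 10% glycerol and 5 × SYPRO Orange with compound in DMSO. Boltzmann fits gave melting temperatures for this differential scanning fluorimetry assay. The shift reported is the mean of three replicates against the DMSO-only protein.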

LOC_OS01G02750-cb003 = test system: LOC_OS01G02750-cb003
Method in brief: as §1

LOC_OS01G10900-cb004 = test system: LOC_OS01G10900-cb004
Method in brief: as §1

LOC_OS01G13800-cb001 = test system: LOC_OS01G13800-cb001
Method in brief: as §1

LOC_OS01G14860-cb001 = test system: LOC_OS01G14860-cb001
Method in brief: as §1

LOC_OS01G21960-cb002 = test system: LOC_OS01G21960-cb002
Method in brief: as §1

LOC_OS01G39600-cb002 = test system: LOC_OS01G39600-cb002
Method in brief: as §1

LOC_OS01G48390-cb002 = test system: LOC_OS01G48390-cb002
Method in brief: as §1

LOC_OS01G51400-cb002 = test system: LOC_OS01G51400-cb002
Method in brief: as §1

LOC_OS01G52050-cb004 = test system: T1, LOC_OS01G52050-cb004
T1 sequence (whole entry): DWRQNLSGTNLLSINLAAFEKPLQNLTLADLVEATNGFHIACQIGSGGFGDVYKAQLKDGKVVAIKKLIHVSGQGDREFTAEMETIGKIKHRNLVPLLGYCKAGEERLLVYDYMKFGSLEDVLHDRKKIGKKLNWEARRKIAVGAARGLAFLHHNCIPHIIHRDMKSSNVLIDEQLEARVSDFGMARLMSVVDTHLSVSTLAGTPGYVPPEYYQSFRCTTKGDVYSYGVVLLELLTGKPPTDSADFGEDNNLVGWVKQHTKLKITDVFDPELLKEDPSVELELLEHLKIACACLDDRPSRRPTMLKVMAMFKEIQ
Method in brief: as §1
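Also: purified Escherichia coli-expressed rice kinase domain construct.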

Row | SMILES | thermal shift delta Tm (LOC_OS01G01410-cb001) | thermal shift delta Tm (LOC_OS01G02750-cb003) | thermal shift delta Tm (LOC_OS01G10900-cb004) | thermal shift delta Tm (LOC_OS01G13800-cb001) | thermal shift delta Tm (LOC_OS01G14860-cb001) | thermal shift delta Tm (LOC_OS01G21960-cb002) | thermal shift delta Tm (LOC_OS01G39600-cb002) | thermal shift delta Tm (LOC_OS01G48390-cb002) | thermal shift delta Tm (LOC_OS01G51400-cb002) | thermal shift delta Tm (LOC_OS01G52050-cb004)
1 | N#Cc1ccc(-c2c(-c3ncn[nH]3)sc(N3CCOCC3)c2C#N)c(F)c1 | 0.3 °C | 0.97 °C | 4.91 °C | 0.46 °C | 0.41 °C | 1.16 °C | 0.28 °C | 0.62 °C | 0.12 °C | 0.29 °C
2 | O=c1cc(-c2ccccc2)oc2c(O)c(O)ccc12 [7,8-Dihydroxyflavone] | 2.01 °C | 2.3 °C | 0.12 °C | 2.97 °C | 3.88 °C | 3.56 °C | 0.49 °C | 1.55 °C | 0.69 °C | 1.44 °C
3 | CC(C)(O)CNc1ncc(-c2ccnc(Nc3ccnc(Cl)c3)n2)c(CC2CC2)n1 | 0.77 °C | 0.82 °C | 4.56 °C | -0.19 °C | 2.06 °C | 0.91 °C | -0.42 °C | 0.33 °C | 0.19 °C | 0.5 °C
4 | O=C(Nc1ccccc1C(=O)NC1CCCCNC1=O)c1cc2ccccc2s1 (stereo not given) | -0.16 °C | 1.09 °C | 0.05 °C | 0.44 °C | 0.04 °C | 0.32 °C | -0.76 °C | -0.09 °C | 0.19 °C | -0.05 °C
5 | N#C/C(=C(/N)Sc1ccc(N)cc1)c1ccccc1C(F)(F)F | 1.06 °C | -0.14 °C | 0.32 °C | 0.3 °C | 0.5 °C | 0.38 °C | -0.02 °C | 0.18 °C | -0.05 °C | 0.3 °C
6 | CN1CCN(c2cccc(Nc3nc4c(-c5ccc(S(C)(=O)=O)cc5)cccn4n3)c2)CC1 | 2.06 °C | 0.63 °C | 1.02 °C | -0.37 °C | 0.51 °C | 1.39 °C | 2.12 °C | 1.12 °C | 0.39 °C | 2.68 °C
7 | CCn1c(C(=O)N(C2CC2)C2CC2)cc2c3c(ncn3C)c(Nc3cc(C)n(C)n3)nc21 | 0.37 °C | 1.05 °C | -0.06 °C | 0.41 °C | 0.41 °C | 1.12 °C | -0.02 °C | 0.34 °C | 0.23 °C | 0.97 °C
8 | Cn1cc(-c2cnn3c(N)c(Br)c([C@@H]4CCCNC4)nc23)cn1 | 0.38 °C | 0.39 °C | 0.35 °C | 0.21 °C | 0.82 °C | 1.25 °C | 0.31 °C | 0.35 °C | 0.23 °C | 0.71 °C
9 | CCN1CCN(Cc2ccc(-c3cc4c(N[C@H](C)c5ccccc5)ncnc4[nH]3)cc2)CC1 | 3.01 °C | 0.66 °C | 3.11 °C | 0.28 °C | 0.24 °C | 0.28 °C | 2.27 °C | 0.54 °C | 0.24 °C | 0.44 °C
10 | COc1cc(Nc2ncc(F)c(Nc3ccc4c(n3)NC(=O)C(C)(C)O4)n2)cc(OC)c1OC | 0.76 °C | 0.35 °C | 0.54 °C | -0.84 °C | 5.04 °C | 3.95 °C | 4.95 °C | 0.28 °C | 0.41 °C | 7.74 °C
11 | COc1ccc(-c2ccc3c(N4CCOCC4)nc(N4C[C@@H](C)O[C@@H](C)C4)nc3n2)cc1CO | 0.64 °C | 0.68 °C | 0.83 °C | -0.38 °C | 0.08 °C | -0.07 °C | -0.02 °C | -0.04 °C | -0.03 °C | 0.27 °C
12 | COc1cccc2cc(-c3nc([C@H]4CC[C@H](C(=O)O)CC4)n4ncnc(N)c34)[nH]c12 | 0.94 °C | 0.05 °C | 0.36 °C | -0.29 °C | 0.44 °C | 0.7 °C | 0.94 °C | 0.31 °C | 0.16 °C | 0.07 °C
13 | Cn1cc(-c2ccc3c(c2)CCN3C(=O)Cc2cccc(C(F)(F)F)c2)c2c(N)ncnc21 | 1.18 °C | 3.93 °C | 2.83 °C | -0.12 °C | 0.47 °C | 0.33 °C | 0.17 °C | 0.89 °C | -0.22 °C | 2.35 °C
14 | O=C(Nc1cc(C(F)(F)F)cc(C(F)(F)F)c1)c1cc(Cl)ccc1O | 1.21 °C | 2.23 °C | 0.29 °C | 1.37 °C | 1.05 °C | 1.13 °C | 3.34 °C | 1.1 °C | 0.99 °C | 1.75 °C
15 | NC(=O)c1ccc2nc(-c3ccc(Oc4ccc(Cl)cc4)cc3)[nH]c2c1 [Chk2 Inhibitor II (BML-277)] | 0.54 °C | 1.86 °C | 2.68 °C | -0.46 °C | 0.95 °C | 0.75 °C | 0.45 °C | 1.43 °C | 0.88 °C | 1.84 °C
16 | COc1cc(F)c(F)c(Nc2ccc(I)cc2F)c1NS(=O)(=O)C1(C[C@H](O)CO)CC1 [Refametinib (RDEA119, Bay 86-9766)] | 1.35 °C | -1.27 °C | 0.47 °C | 0.32 °C | 0.61 °C | 0.52 °C | -0.03 °C | 0.23 °C | 0.02 °C | 1.46 °C
17 | O=C(Nc1cnn2ccc(N3CCC[C@@H]3c3cc(F)ccc3F)nc12)N1CC[C@H](O)C1 [Larotrectinib (LOXO-101) sulfate] | -0.1 °C | 0.5 °C | 0.8 °C | 0.17 °C | 0.39 °C | 0.24 °C | -0.28 °C | 1.09 °C | -0.18 °C | 0.04 °C
18 | COc1cc2c(Oc3ccc4[nH]c(C)cc4c3F)ncnc2cc1OCCCN1CCCC1 [Cediranib (AZD2171)] | 0.9 °C | 0.39 °C | 0.21 °C | 0.33 °C | 0.26 °C | 0.39 °C | 0.22 °C | 0.63 °C | 0.05 °C | 0.09 °C
19 | CCNC(=O)C#Cc1ccc2c(C(=Nc3ccc(CN(C)C)cc3)c3ccccc3)c(O)[nH]c2c1 | 1.75 °C | 1.1 °C | 0.16 °C | -0.3 °C | 5.63 °C | 0.65 °C | 3.52 °C | 1.35 °C | -0.33 °C | 2.8 °C
20 | Oc1c(F)cc(-c2cnccc2-c2ccc(N3CCOCC3)cc2)cc1F | 0.86 °C | 0.33 °C | 0.19 °C | 0.41 °C | 0.2 °C | 0.65 °C | -0.24 °C | 0 °C | 0.36 °C | -0.22 °C
21 | Cc1ccc(Nc2nccc(N(C)c3ccc4c(C)n(C)nc4c3)n2)cc1S(N)(=O)=O [Pazopanib] | 2.16 °C | 0.45 °C | 1.67 °C | -0.48 °C | 0.04 °C | 0.56 °C | 1.25 °C | 4.34 °C | 0.23 °C | 0.91 °C
22 | CCCCNc1ncc(-c2ccc(CN3CCOCC3)cn2)c(NC2CCC(O)CC2)n1 (stereo not given) | 3.51 °C | 2.08 °C | 0.31 °C | -0.02 °C | 1.13 °C | 1.41 °C | 0.62 °C | 1.38 °C | 0.2 °C | 2.9 °C
